Source: the supplement of paper PMC10037445
Over roughly 2,900 compounds, “NF-kB SEAP reporter activity, fold change vs agonist alone” has its median near 0.99; the highest 2% begin near 2.6. The sample holds the highest values, similar compounds and a random draw of the others, so the mix is not that of the screen.

Assays:
RAW-Dual [1] = assay: NF-kB SEAP reporter activity, fold change vs agonist alone; higher = enhanced NF-kB activity; conditions: library stock concentration (final ~1000-fold dilution): 10 mM
Outline: (§1)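 Reporter activity is given as fold change relative to agonist-alone wells. To measure it, 50 nL of library stock was pin-tooled onto RAW-Dual macrophages (50,000 cells/well, DMEM, 384-well plates), a PRR agonist followed 1 h later, and cells stayed at 37 °C, 5% CO2. Twenty hours on, supernatant was assayed for IRF (QuantiLuc luminescence) and NF-κB (QuantiBlue, 620 nm absorbance), and wells under 70% of agonist-control IncuCyte confluency in both mask sets were marked cytotoxic.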

RAW-Dual [2] = assay: NF-kB SEAP reporter activity, fold change vs agonist alone; cytotoxicity flag (confluency mask): cytotoxic (confluency <70% of control); higher = enhanced NF-kB activity
Outline: as §1

RAW-Dual [3] = assay: NF-kB SEAP reporter activity, fold change vs agonist alone; cytotoxicity flag (confluency mask): not cytotoxic; higher = enhanced NF-kB activity
Outline: as §1

[4] = cytotoxicity flag (confluency mask): not cytotoxic, agonist: Imiquimod (TLR7) […]
[5] = cytotoxicity flag (confluency mask): not cytotoxic, agonist: MPLA (TLR4) […]
[6] = cytotoxicity flag (confluency mask): cytotoxic (confluency <70% of control), agonist: Imiquimod (TLR7) […]
[7] = cytotoxicity flag (confluency mask): cytotoxic (confluency <70% of control), agonist: MPLA (TLR4) […]
[8] = agonist: ODN 1826 (TLR9) 0.5 ug/mL
[9] = agonist: Pam2CSK4 (TLR2/6) 0.1 ug/mL
[10] = agonist: Pam3CSK4 (TLR2/1) 0.1 ug/mL

## CCn1c2ccccc2c2cc(-n3nncc3-c3ccccc3)ccc21
RAW-Dual [1]; [4]
  NF-kB SEAP reporter activity: 1.66
RAW-Dual [1]; [5]
  NF-kB SEAP reporter activity: 2.14

## CCn1c2ccccc2c2cc(CNCc3ccccc3OC)ccc21.Cl
RAW-Dual [1]; [6]
  NF-kB SEAP reporter activity: 1.22
RAW-Dual [1]; [7]
  NF-kB SEAP reporter activity: 1.37

## CCn1c2ccccc2c2cc(CNCc3ccccc3OC)ccc21.Cl (library stock concentration (final ~1000-fold dilution): 10 mM)
RAW-Dual [2]; agonist: LPS (TLR4) 0.1 ug/mL
  NF-kB SEAP reporter activity: 1.06
RAW-Dual [2]; [8]
  NF-kB SEAP reporter activity: 0.394
RAW-Dual [2]; [9]
  NF-kB SEAP reporter activity: 0.659
RAW-Dual [2]; [10]
  NF-kB SEAP reporter activity: 0.641

## CCn1c2ccccc2c2cc(-n3nncc3-c3ccccc3)ccc21 (library stock concentration (final ~1000-fold dilution): 10 mM)
RAW-Dual [3]; agonist: LPS (TLR4) 0.1 ug/mL
  NF-kB SEAP reporter activity: 3.15
RAW-Dual [3]; [8]
  NF-kB SEAP reporter activity: 1.82
RAW-Dual [3]; [9]
  NF-kB SEAP reporter activity: 1.81
RAW-Dual [3]; [10]
  NF-kB SEAP reporter activity: 2.79

## CC(=O)N1CCN(c2ccc(NC(=O)Cc3cnc(-c4ccnc(F)c4)c(C)c3)nc2)CC1 (library stock concentration (final ~1000-fold dilution): 10 mM)
RAW-Dual [3]; agonist: LPS (TLR4) 0.1 ug/mL
  NF-kB SEAP reporter activity: 0.956
RAW-Dual [3]; [8]
  NF-kB SEAP reporter activity: 0.965
RAW-Dual [3]; [9]
  NF-kB SEAP reporter activity: 0.991
RAW-Dual [3]; [10]
  NF-kB SEAP reporter activity: 1.03

## CC(=O)N1CCN(c2ccc(NC(=O)Cc3cnc(-c4ccnc(F)c4)c(C)c3)nc2)CC1
RAW-Dual [1]; [4]
  NF-kB SEAP reporter activity: 0.874
RAW-Dual [1]; [5]
  NF-kB SEAP reporter activity: 1

## CC(/C=C/C=C(\C)C(=O)OC1OC(COC2OC(CO)C(O)C(O)C2O)C(O)C(O)C1O)=C\C=C\C=C(C)\C=C\C=C(/C)C(=O)OC1OC(COC2OC(CO)C(O)C(O)C2O)C(O)C(O)C1O (stereo not drawn) (library stock concentration (final ~1000-fold dilution): 10 mM)
RAW-Dual [3]; agonist: LPS (TLR4) 0.1 ug/mL
  NF-kB SEAP reporter activity: 1.08
RAW-Dual [3]; [8]
  NF-kB SEAP reporter activity: 0.948
RAW-Dual [3]; [9]
  NF-kB SEAP reporter activity: 1.16
RAW-Dual [3]; [10]
  NF-kB SEAP reporter activity: 1.19

## Fc1ccc2[nH]ccc2c1-c1nc(N2CCOCC2)c2sc(CN3CCN(CC4CC4)CC3)cc2n1
RAW-Dual [1]; [4]
  NF-kB SEAP reporter activity: 0.944
RAW-Dual [1]; [5]
  NF-kB SEAP reporter activity: 1.25

## O=C(CCNC(=O)c1ccc(OC(F)(F)F)cc1)NC1CCCc2ccccc21 (stereo not drawn)
RAW-Dual [1]; [4]
  NF-kB SEAP reporter activity: 1.66
RAW-Dual [1]; [5]
  NF-kB SEAP reporter activity: 1.13

## CS(=O)(=O)N1CCN(Cc2cc3nc(-c4cccc5[nH]ncc45)nc(N4CCOCC4)c3s2)CC1 (library stock concentration (final ~1000-fold dilution): 10 mM)
RAW-Dual [3]; agonist: LPS (TLR4) 0.1 ug/mL
  NF-kB SEAP reporter activity: 1.87
RAW-Dual [3]; [8]
  NF-kB SEAP reporter activity: 0.247
RAW-Dual [3]; [9]
  NF-kB SEAP reporter activity: 1.02
RAW-Dual [3]; [10]
  NF-kB SEAP reporter activity: 0.72

## COc1cc2c(cc1OC)CC(=O)N(CCCN(C)CC1Cc3cc(OC)c(OC)cc31)CC2.Cl (stereo not drawn) (library stock concentration (final ~1000-fold dilution): 10 mM)
RAW-Dual [3]; agonist: LPS (TLR4) 0.1 ug/mL
  NF-kB SEAP reporter activity: 1.3
RAW-Dual [3]; [8]
  NF-kB SEAP reporter activity: 0.895
RAW-Dual [3]; [9]
  NF-kB SEAP reporter activity: 0.867
RAW-Dual [3]; [10]
  NF-kB SEAP reporter activity: 1.1

## O=C(CCNC(=O)c1ccc(OC(F)(F)F)cc1)NC1CCCc2ccccc21 (stereo not drawn) (library stock concentration (final ~1000-fold dilution): 10 mM)
RAW-Dual [3]; agonist: LPS (TLR4) 0.1 ug/mL
  NF-kB SEAP reporter activity: 0.767
RAW-Dual [3]; [8]
  NF-kB SEAP reporter activity: 1.33
RAW-Dual [3]; [9]
  NF-kB SEAP reporter activity: 0.519
RAW-Dual [3]; [10]
  NF-kB SEAP reporter activity: 0.68

## COc1cc2c(cc1OC)CC(=O)N(CCCN(C)CC1Cc3cc(OC)c(OC)cc31)CC2.Cl (stereo not drawn)
RAW-Dual [1]; [4]
  NF-kB SEAP reporter activity: 0.885
RAW-Dual [1]; [5]
  NF-kB SEAP reporter activity: 0.951

## CCOC(=O)NC1CCC2C(C1)CC1C(=O)OC(C)C1C2/C=C/c1ccc(-c2cccc(F)c2)cn1 (stereo not drawn) (library stock concentration (final ~1000-fold dilution): 10 mM)
RAW-Dual [3]; agonist: LPS (TLR4) 0.1 ug/mL
  NF-kB SEAP reporter activity: 0.824
RAW-Dual [3]; [8]
  NF-kB SEAP reporter activity: 0.243
RAW-Dual [3]; [9]
  NF-kB SEAP reporter activity: 0.212
RAW-Dual [3]; [10]
  NF-kB SEAP reporter activity: 0.158

## CS(=O)(=O)N1CCN(Cc2cc3nc(-c4cccc5[nH]ncc45)nc(N4CCOCC4)c3s2)CC1
RAW-Dual [1]; [4]
  NF-kB SEAP reporter activity: 1.77
RAW-Dual [1]; [5]
  NF-kB SEAP reporter activity: 1.75

## CC(/C=C/C=C(\C)C(=O)OC1OC(COC2OC(CO)C(O)C(O)C2O)C(O)C(O)C1O)=C\C=C\C=C(C)\C=C\C=C(/C)C(=O)OC1OC(COC2OC(CO)C(O)C(O)C2O)C(O)C(O)C1O (stereo not drawn)
RAW-Dual [1]; [4]
  NF-kB SEAP reporter activity: 0.915
RAW-Dual [1]; [5]
  NF-kB SEAP reporter activity: 1.03

## Fc1ccc2[nH]ccc2c1-c1nc(N2CCOCC2)c2sc(CN3CCN(CC4CC4)CC3)cc2n1 (library stock concentration (final ~1000-fold dilution): 10 mM)
RAW-Dual [3]; agonist: LPS (TLR4) 0.1 ug/mL
  NF-kB SEAP reporter activity: 2.9
RAW-Dual [3]; [8]
  NF-kB SEAP reporter activity: 0.272
RAW-Dual [3]; [9]
  NF-kB SEAP reporter activity: 1.03
RAW-Dual [3]; [10]
  NF-kB SEAP reporter activity: 0.935

## CCOC(=O)NC1CCC2C(C1)CC1C(=O)OC(C)C1C2/C=C/c1ccc(-c2cccc(F)c2)cn1 (stereo not drawn)
RAW-Dual [1]; [4]
  NF-kB SEAP reporter activity: 0.145
RAW-Dual [1]; [5]
  NF-kB SEAP reporter activity: 0.289

## NC(=O)N1CCC(CC(=O)N2CCC(C3c4ncc(Br)cc4CCc4cc(Cl)cc(Br)c43)CC2)CC1 (stereo not drawn)
RAW-Dual [1]; [6]
  NF-kB SEAP reporter activity: 0.614
RAW-Dual [1]; [7]
  NF-kB SEAP reporter activity: 0.603

## NC(=O)N1CCC(CC(=O)N2CCC(C3c4ncc(Br)cc4CCc4cc(Cl)cc(Br)c43)CC2)CC1 (stereo not drawn) (library stock concentration (final ~1000-fold dilution): 10 mM)
RAW-Dual [2]; agonist: LPS (TLR4) 0.1 ug/mL
  NF-kB SEAP reporter activity: 0.422
RAW-Dual [2]; [8]
  NF-kB SEAP reporter activity: 0.347
RAW-Dual [2]; [9]
  NF-kB SEAP reporter activity: 0.171
RAW-Dual [2]; [10]
  NF-kB SEAP reporter activity: 0.223

## Nc1ccccc1NC(=O)c1cnccn1 (library stock concentration (final ~1000-fold dilution): 10 mM)
RAW-Dual [3]; agonist: LPS (TLR4) 0.1 ug/mL
  NF-kB SEAP reporter activity: 1.4
RAW-Dual [3]; [8]
  NF-kB SEAP reporter activity: 1.16
RAW-Dual [3]; [9]
  NF-kB SEAP reporter activity: 0.443
RAW-Dual [3]; [10]
  NF-kB SEAP reporter activity: 0.532

## O=C(Nc1ccc(O)cc1)c1ccccc1O
RAW-Dual [1]; [4]
  NF-kB SEAP reporter activity: 1.68
RAW-Dual [1]; [5]
  NF-kB SEAP reporter activity: 1.24

## CC(=O)Nc1ccc(C(=O)Nc2ccccc2N)cc1 (library stock concentration (final ~1000-fold dilution): 10 mM)
RAW-Dual [3]; agonist: LPS (TLR4) 0.1 ug/mL
  NF-kB SEAP reporter activity: 2.28
RAW-Dual [3]; [8]
  NF-kB SEAP reporter activity: 2.86
RAW-Dual [3]; [9]
  NF-kB SEAP reporter activity: 0.724
RAW-Dual [3]; [10]
  NF-kB SEAP reporter activity: 0.832

## Nc1ccccc1NC(=O)c1cnccn1
RAW-Dual [1]; [4]
  NF-kB SEAP reporter activity: 0.997
RAW-Dual [1]; [5]
  NF-kB SEAP reporter activity: 1.12

## O=C(Nc1ccc(O)cc1)c1ccccc1O (library stock concentration (final ~1000-fold dilution): 10 mM)
RAW-Dual [3]; agonist: LPS (TLR4) 0.1 ug/mL
  NF-kB SEAP reporter activity: 1.17
RAW-Dual [3]; [8]
  NF-kB SEAP reporter activity: 1.93
RAW-Dual [3]; [9]
  NF-kB SEAP reporter activity: 0.921
RAW-Dual [3]; [10]
  NF-kB SEAP reporter activity: 1.04

## CC(=O)Nc1ccc(C(=O)Nc2ccccc2N)cc1
RAW-Dual [1]; [4]
  NF-kB SEAP reporter activity: 2.21
RAW-Dual [1]; [5]
  NF-kB SEAP reporter activity: 1.74
